Values without a mark were called inactive. For some of these results: Measured potencies and affinities stand elsewhere. The source made the active and inactive calls. Unless noted, no rule for the calls is given here.

Test [1] is described as follows: antimalarial activity against Dd2 strain (AID 2302;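 active = growth inhibition above 50% at the single 2 µM test dose, taken to imply half-maximal potency below 2 µM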;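 also: 0% = DMSO untreated growth and 100% = chloroquine plus artemisinin killed control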). Particulars: P. falciparum Dd2 in RBCs, LDH growth readout, 72 h; at 2 µM; hits give high values.
Test [2] is described as follows: HepG2 cytotoxicity, primary screen, cytotoxicity control for P. falciparum antimalarial project, cell-based, ATP luminescence (AID 2303;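 active = inhibition above 50%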;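 also: 0% = DMSO wells and 100% = digitonin-killed cells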). As to conditions: HepG2 viability, 24-48 h, at 10 µM, hits give high values.
Test [3] deals with L-lactate dehydrogenase (Plasmodium falciparum (isolate CDC / Honduras)) (UniProt Q27743). The test is described as follows: PfLDH activity inhibition – cell lysate, 3D7 strain, counter-screen for P. falciparum growth inhibition project (AID 2304).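 Also: 0% = vehicle and 100% = reference inhibitor.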 As to conditions: P. falciparum 3D7 crude extract, LDH APAD/NBT absorbance; at 2 µM; hits give high values. For orientation: A counterscreen serves to expose hits that act by an unwanted route or on another target.

Test [4] in a line: inhibition of 3D7 malaria parasite growth – strain 3D7 (AID 2306).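 Also: 0% = DMSO wells and 100% = chloroquine plus artemisinin control wells.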 Particulars: P. falciparum 3D7 erythrocytic growth, LDH absorbance, 72 h; at 2 µM; hits give high values.
The target in test [5] is Calcium-dependent protein kinase 1 (Plasmodium falciparum (isolate 3D7)) (UniProt P62344). The test is described as follows: PfCDPK1 kinase inhibitors, biochemical, TCAMS library (AID 1159585; cut-off not given, nearly all actives have IC50 up to about 0.98 µM;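 also: inhibitors leave more ATP so luminescence rises with inhibition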). As to conditions: recombinant PfCDPK1, Kinase-Glo ATP depletion luminescence.
In test [6] the target is Plasmodium falciparum protein kinase 6 (PK6, PF3D7_1337100) (UniProt Q8IDW1). The test is described as follows: PfPK6 kinase inhibitors, biochemical, TCAMS library (AID 1159586). Particulars: recombinant PfPK6, Kinase-Glo ATP depletion luminescence. (Kinase-Glo reads ATP consumption through a luciferase reaction.)
The target of test [7] is Protein kinase 7 (PK7), Plasmodium falciparum 3D7 (PF3D7_0213400) (UniProt Q7YTF7). In words: inhibition of Plasmodium PK7 catalytic activity – biochemical, TCAMS antimalarial set, Kinase-Glo luminescence (AID 1159587). As to conditions: recombinant PfPK7, Kinase-Glo ATP depletion luminescence.
For test [8], the target named is Calcium-dependent protein kinase 4 (Plasmodium falciparum (isolate 3D7)) (UniProt Q8IBS5). In words: PfCDPK4 kinase inhibitors, biochemical, TCAMS library (AID 1159588; cut-off not given, nearly all actives have IC50 up to about 0.91 µM). Particulars: recombinant PfCDPK4, Kinase-Glo ATP depletion luminescence.
Calcium-dependent protein kinase 4 (Plasmodium falciparum (isolate 3D7)), sequence (Q8IBS5 whole entry, looked up): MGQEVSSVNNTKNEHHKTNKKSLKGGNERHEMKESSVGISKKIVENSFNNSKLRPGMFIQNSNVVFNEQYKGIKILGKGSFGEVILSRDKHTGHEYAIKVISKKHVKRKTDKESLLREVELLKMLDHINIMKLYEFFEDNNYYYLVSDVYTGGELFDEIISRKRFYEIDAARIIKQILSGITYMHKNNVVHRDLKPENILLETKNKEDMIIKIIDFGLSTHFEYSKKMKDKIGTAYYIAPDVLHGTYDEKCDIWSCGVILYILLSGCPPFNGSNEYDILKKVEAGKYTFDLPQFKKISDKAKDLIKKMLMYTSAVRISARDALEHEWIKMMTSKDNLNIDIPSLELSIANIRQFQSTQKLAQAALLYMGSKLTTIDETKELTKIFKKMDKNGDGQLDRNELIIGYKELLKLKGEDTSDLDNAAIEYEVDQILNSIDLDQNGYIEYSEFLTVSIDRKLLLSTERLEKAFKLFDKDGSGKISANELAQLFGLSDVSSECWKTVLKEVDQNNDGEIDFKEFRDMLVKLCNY

Calcium-dependent protein kinase 1 (Plasmodium falciparum (isolate 3D7)), sequence (P62344 whole entry, looked up): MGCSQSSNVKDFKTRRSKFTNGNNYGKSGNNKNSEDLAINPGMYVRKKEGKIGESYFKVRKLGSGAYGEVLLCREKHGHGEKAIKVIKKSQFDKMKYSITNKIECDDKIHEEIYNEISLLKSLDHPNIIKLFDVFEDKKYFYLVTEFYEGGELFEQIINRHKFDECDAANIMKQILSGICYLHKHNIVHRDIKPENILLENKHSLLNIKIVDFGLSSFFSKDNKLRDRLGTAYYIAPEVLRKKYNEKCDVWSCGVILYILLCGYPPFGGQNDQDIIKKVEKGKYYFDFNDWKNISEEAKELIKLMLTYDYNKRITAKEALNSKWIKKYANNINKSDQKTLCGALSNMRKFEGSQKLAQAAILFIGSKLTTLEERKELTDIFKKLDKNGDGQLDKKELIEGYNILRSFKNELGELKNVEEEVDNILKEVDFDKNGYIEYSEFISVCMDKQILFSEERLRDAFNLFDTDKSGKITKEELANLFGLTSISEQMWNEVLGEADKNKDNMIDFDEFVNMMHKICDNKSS
Plasmodium falciparum protein kinase 6 (PK6, PF3D7_1337100), sequence (Q8IDW1 1-305): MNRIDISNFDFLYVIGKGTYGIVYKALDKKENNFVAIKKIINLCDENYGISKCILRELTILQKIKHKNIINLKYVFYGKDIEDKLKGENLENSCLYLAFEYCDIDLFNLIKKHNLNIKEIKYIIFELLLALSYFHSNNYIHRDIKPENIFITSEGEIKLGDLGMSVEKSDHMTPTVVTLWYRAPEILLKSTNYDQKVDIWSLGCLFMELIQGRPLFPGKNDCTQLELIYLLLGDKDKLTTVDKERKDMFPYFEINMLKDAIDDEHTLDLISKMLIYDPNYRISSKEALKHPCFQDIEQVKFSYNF
Protein kinase 7 (PK7), Plasmodium falciparum 3D7 (PF3D7_0213400), sequence (Q7YTF7 1-343): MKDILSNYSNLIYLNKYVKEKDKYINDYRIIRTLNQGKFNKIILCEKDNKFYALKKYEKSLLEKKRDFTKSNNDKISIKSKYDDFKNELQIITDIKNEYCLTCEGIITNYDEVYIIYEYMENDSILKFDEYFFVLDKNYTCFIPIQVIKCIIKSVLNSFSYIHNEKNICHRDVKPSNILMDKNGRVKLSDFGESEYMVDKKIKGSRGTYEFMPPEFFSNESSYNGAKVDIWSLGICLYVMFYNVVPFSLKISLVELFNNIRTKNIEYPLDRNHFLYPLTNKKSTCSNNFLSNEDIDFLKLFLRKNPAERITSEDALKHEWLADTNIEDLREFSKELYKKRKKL
L-lactate dehydrogenase (Plasmodium falciparum (isolate CDC / Honduras)), sequence (Q27743 whole entry, looked up): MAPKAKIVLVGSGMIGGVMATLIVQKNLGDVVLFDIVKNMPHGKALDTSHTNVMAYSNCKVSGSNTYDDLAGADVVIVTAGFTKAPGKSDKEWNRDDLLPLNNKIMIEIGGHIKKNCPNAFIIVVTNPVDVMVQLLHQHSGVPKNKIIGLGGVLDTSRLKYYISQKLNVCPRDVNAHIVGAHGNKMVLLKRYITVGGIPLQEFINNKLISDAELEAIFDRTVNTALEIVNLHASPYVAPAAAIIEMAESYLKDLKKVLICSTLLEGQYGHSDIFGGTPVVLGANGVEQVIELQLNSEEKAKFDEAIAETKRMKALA

The inhibition is the drop in the measured response relative to a control, in per cent. Regarding `CC(C)(C)c1ccc2nc(-c3ccc(/C=C/C(=O)NCc4cccc(C(F)(F)F)c4)cc3)[nH]c2c1`, the values for the growth inhibition in test [1] and in test [4] were 11% and 93% (active), respectively. Besides, the inhibition in test [2] is 31%; in test [3] it was -16%. In addition, the outcome in test [5], in test [6], in test [7] and in test [8] was inactive.

Regarding `CS(=O)(=O)c1cccc(-c2cnc(N)c3cc(-c4cccc(F)c4)ccc23)c1`, the growth inhibition is 13% in test [1] and 97% (active) in test [4]. Besides, the inhibition was 45% in test [2] and 2% in test [3]. Also, the result in test [5], in test [6], in test [7] and in test [8] was inactive.

As for `CC1CN(Cc2cccc(F)c2)CCN1c1ccc(NC(=O)c2ccc(F)cc2)cc1` (stereo not given), the growth inhibition in test [1] is 92% (active); in test [4], 96% (active). Further, the inhibition in test [2] and in test [3] was -2% each time. For the same compound, the result in test [5], in test [6], in test [7] and in test [8] was inactive.

Consider `CC[C@H](C)CNC(=O)c1cccc(-c2ccc(CN3CCC(N4CCCC4)CC3)cc2)n1`, for which the values for the growth inhibition in test [1] and in test [4] were 82% (active) and 101% (active), respectively. The inhibition in test [2] was 41%; in test [3], -2%. The outcome in test [5], in test [6], in test [7] and in test [8] was inactive.

On to `O=C(/C=C/c1ccc(Cl)c(Cl)c1)NCCCCCN1CCCC(C(=O)Nc2cccc(Cl)c2)C1` (stereo not given), for which the growth inhibition in test [1] is 2%; in test [4], 99% (active). Besides, the inhibition in test [2] was 41%; in test [3], -2%. Also, the result in test [5], in test [6], in test [7] and in test [8] was inactive.

With `CCCCN(C(=O)c1ccccc1C)c1nnc(-c2ccccc2C)s1`, the growth inhibition was 94% (active) in test [1] and 92% (active) in test [4]. The inhibition in test [2] is 10%; in test [3] it was 2%. Also, the result in test [5], in test [6], in test [7] and in test [8] was inactive.

`COc1ccc(-c2ccc(NC(=O)c3ccc(F)cc3)cc2)cc1CNC(C)C`: the growth inhibition is 28% in test [1] and 97% (active) in test [4]. For the same compound, the values for the inhibition in test [2] and in test [3] were 24% and 2%, respectively. For the same compound, the result in test [5], in test [6], in test [7] and in test [8] was inactive.

As to `COCCN1CCC(N(Cc2ccc(-c3ccc(OC(F)(F)F)cc3)cc2)C(=O)Cn2c(CCc3cccc(F)c3F)cc(=O)c3ccccc32)CC1`, the growth inhibition is 92% (active) in test [1] and 96% (active) in test [4]. Further, the inhibition in test [2] is 100% (active); in test [3], -10%. For the same compound, the result in test [5], in test [6], in test [7] and in test [8] was inactive.

For the compound `CCN(CC)S(=O)(=O)c1ccc(C(=O)Oc2ccccc2N(Cc2ccc(OC)cc2)C2=NS(=O)(=O)c3ccccc32)cc1`, the results for the growth inhibition in test [1] and in test [4] were 63% (active) and 98% (active), respectively. The inhibition was 0% in test [2] and -3% in test [3]. The result in test [5], in test [6], in test [7] and in test [8] was inactive.

In the case of `CC(=O)Nc1cccc(C(=O)Nc2ccc(-c3ccc(-c4nc5c(C)cccc5[nH]4)s3)cc2)c1`, the growth inhibition in test [1] was 20%; in test [4], 93% (active). Besides, the inhibition in test [2] was 94% (active); in test [3], 2%. In addition, the outcome in test [5], in test [6], in test [7] and in test [8] was inactive.

Regarding `Cc1cccc2[nH]c(-c3ccc(-c4ccc(NC(=O)Nc5ccsc5)cc4)cc3)nc12`, the growth inhibition in test [1] was 70% (active); in test [4], 101% (active). Moreover, the inhibition in test [2] is 49%; in test [3] it was 5%. The result in test [5], in test [6], in test [7] and in test [8] was inactive.

On to `COc1ccc(-c2ccc(NC(=O)c3ccc(F)cc3)cc2)cc1CN1CCCN(C)CC1`, for which the values for the growth inhibition in test [1] and in test [4] were 35% and 98% (active), respectively. Moreover, the inhibition was 29% in test [2] and -2% in test [3]. In addition, the result in test [5], in test [6], in test [7] and in test [8] was inactive.

`Nc1nc2ncn(COC(COCc3ccccc3)COCc3ccccc3)c2c(=O)[nH]1` (tested in a mixture with another compound): the growth inhibition in test [1] is 57% (active); in test [4] it was 86% (active). Also, the inhibition in test [2] is 18%; in test [3], -7%. Further, the outcome in test [5], in test [6], in test [7] and in test [8] was inactive.

For the compound `c1cc(CNc2ncc(-c3ccsc3)c(-c3nccs3)n2)ccn1`, the growth inhibition in test [1] is 81% (active); in test [4], 89% (active). The inhibition in test [2] was 18%; in test [3], -7%. Besides, the outcome in test [5], in test [6], in test [7] and in test [8] was inactive.

With `NC1CCN(Cc2ccc(-c3cccc(-c4nc5ccc(F)cc5[nH]4)c3)cc2)C1` (stereo not given), the results for the growth inhibition in test [1] and in test [4] were 16% and 100% (active), respectively. Besides, the figures for the inhibition in test [2] and in test [3] were 47% and 3%, respectively. Besides, the result in test [5], in test [6], in test [7] and in test [8] was inactive.

Turning to `COc1cccc(NC(=O)c2cc([N+](=O)[O-])ccc2NC(=O)CN2CCc3ccccc3C2)c1`, the growth inhibition is 37% in test [1] and 100% (active) in test [4]. The results for the inhibition in test [2] and in test [3] were 5% and -1%, respectively. For the same compound, the result in test [5], in test [6], in test [7] and in test [8] was inactive.

Turning to `COCCN1CCC(CNCC(C)(C)c2nc(-c3ccc(Cl)c(O)c3)c(-c3ccncc3)[nH]2)CC1`, the growth inhibition was 2% in test [1] and 102% (active) in test [4]. Besides, the inhibition in test [2] was -15%; in test [3], -1%. Further, the outcome in test [5], in test [6], in test [7] and in test [8] was inactive.

On to `O=C1CCCN1CCCNCc1cccc(-c2cccc(-c3nc4ccc(F)cc4[nH]3)c2)c1`, for which the growth inhibition in test [1] is 69% (active); in test [4], 100% (active). Moreover, the inhibition in test [2] was 6%; in test [3], -3%. Besides, the result in test [5], in test [6], in test [7] and in test [8] was inactive.

As to `C=CCOC(=O)N1CCC(CNCc2ccc(-c3ccc(-c4nc5ccccc5[nH]4)s3)cc2)C1` (stereo not given), the growth inhibition was 76% (active) in test [1] and 101% (active) in test [4]. Moreover, the inhibition in test [2] was 29%; in test [3] it was -2%. For the same compound, the outcome in test [5], in test [6], in test [7] and in test [8] was inactive.

Take `COc1cc(-c2nnc(SCC(=O)Nc3cc(C)on3)n2C)cc(OC)c1O`: the growth inhibition in test [1] was 2%; in test [4] it was 89% (active). For the same compound, the inhibition in test [2] was 2%; in test [3], 5%. The outcome in test [5], in test [6], in test [7] and in test [8] was inactive.

Values taken from PubChem BioAssay.
